Test results: PubChem BioAssay (NCATS)
Records with an inconclusive call do not appear. The source made the active and inactive calls. Calls come from the whole dose curve; as a rule, active = well fitted curve in the direction sought with a large enough effect; inconclusive = small, poorly fitted or top-dose-only effect, or another doubt; inactive = no such curve, though single readings can be large; an effect the other way counts as inactive or inconclusive.

Legend:
[1] = MultiTox-Fluor Cytotoxicity Assay - LYMP1-003 - Live Cells (AID 962);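 note: cytotoxic hits lower the live-cell protease signal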
How it was run: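 LYMP1-003 human lymphoblastoid cells (2500/well) in complete medium were preincubated 5 hr at 37 C, then exposed to compounds for 16 hr at 37 C. Live-cell protease cleavage of GF-AFC read by fluorescence (Ex/Em 405/510); AC50 from Hill fits.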

[2] = Cell Viability - LYMP1-003 - Assay at 24 hr (AID 963)
How it was run: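 Human lymphoblastoid LYMP1-003 cells (2500/well) were rested 5 hr at 37 C, then exposed to compounds in complete medium for 24 hr at 37 C. Cellular ATP was quantified by CellTiter-Glo luminescence, and AC50 values came from Hill fits of concentration-response data.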

[3] = Cell Viability - LYMP1-003 - Assay at 40 hr (AID 964); note: series mostly up to about 92 µM; nearly all actives have a fitted effect of over 60% in size
How it was run: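 Human lymphoblastoid LYMP1-003 cells, 2500/well in complete medium, rested 5 hr at 37 C, then exposed to compounds for 40 hr at 37 C. Viability read as intracellular ATP by CellTiter-Glo luminescence; AC50 from Hill fits of concentration-response data.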

[4] = Cell Viability - LYMP2-003 (AID 965);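 note: cells exposed to compounds for 24 h before reading; nearly all actives have a fitted effect of over 50% in size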
How it was run: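 CellTiter-Glo luminescence quantified ATP loss after 24 h compound treatment of LYMP2-003 lymphoblastoid cells at 37 C. Titration series were fitted with the standard Hill equation to give AC50.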

[5] = Cell Viability - LYMP2-005 (AID 967); note: series mostly up to about 92 µM
How it was run: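 LYMP2-005 human lymphoblastoid cells (2500/well) were treated with compounds for 24 h at 37 C. Intracellular ATP was then measured by CellTiter-Glo luminescence after 30 min at room temperature. AC50 values came from Hill-equation fits of qHTS concentration-response data.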

[6] = Cell Viability - LYMP2-011 (AID 969); note: nearly all actives have a fitted effect of over 60% in size
How it was run: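 Human lymphoblastoid cells (2500/well) were plated in complete medium, preincubated 5 hr at 37 C, then exposed to compounds for 24 hr at 37 C. Intracellular ATP was read by CellTiter-Glo luminescence, and AC50 came from Hill-equation concentration-response fits.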

[7] = Cell Viability - LYMP2-013 (AID 970); note: series mostly up to about 92 µM; nearly all actives have a fitted effect of over 55% in size
How it was run: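 Human lymphoblastoid cells, 2500/well, were preincubated 5 hr at 37 C, then treated with compounds for 24 hr at 37 C in complete medium. Intracellular ATP was read by CellTiter-Glo luminescence; AC50 from Hill-equation fits of concentration-response data.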

[8] = Cell Viability - LYMP2-017 (AID 972); note: series mostly up to about 92 µM; nearly all actives have a fitted effect of over 55% in size
How it was run: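 Human lymphoblastoid cells (2500/well) were seeded in complete medium, held 5 hr at 37 C, then exposed to compounds for 24 hr at 37 C. Intracellular ATP was read by CellTiter-Glo luminescence after 30 min at room temperature, with AC50 values from Hill-equation fits.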

[9] = Cell Viability - LYMP2-019 (AID 973); note: nearly all actives have a fitted effect of over 55% in size
How it was run: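 Human lymphoblastoid cells were seeded at 2500 cells/well, preincubated 5 hr at 37 C, then exposed to compounds for 24 hr at 37 C in complete medium. Intracellular ATP was measured by CellTiter-Glo luminescence; AC50 from Hill fits.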

[10] = Cell Viability - LYMP2-021 (AID 974);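 note: compound exposure lasts 24 hours at 37 °C; nearly all actives have a fitted effect of over 55% in size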
How it was run: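 Human lymphoblastoid cells (2500/well) were preincubated 5 hr at 37 C, then exposed to compounds for 24 hr at 37 C in complete medium. Intracellular ATP was read by CellTiter-Glo luminescence; AC50 came from Hill-equation fits of concentration-response data.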

[11] = Cell Viability - LYMP2-023 (AID 975)
How it was run: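 Human lymphoblastoid cells (2500/well) were preincubated 5 hr at 37 C, then exposed to compounds for 24 hr at 37 C in complete medium. Cellular ATP was read by CellTiter-Glo luminescence, and AC50 came from Hill-equation fits.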

[12] = Cell Viability - LYMP2-025 (AID 976); note: series mostly up to about 92 µM
How it was run: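 Human lymphoblastoid LYMP2-025 cells (2500/well) were pre-incubated 5 hr at 37 C, then treated with compounds for 24 hr at 37 C in complete medium. Viability was read as intracellular ATP by CellTiter-Glo luminescence; AC50 from Hill fits.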

[13] = Cell Viability - LYMP2-002 (AID 977); note: series mostly up to about 92 µM
How it was run: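 Human lymphoblastoid LYMP2-002 cells, 2500 per well, exposed to compounds for 24 h at 37 C in complete medium; viability read as intracellular ATP by CellTiter-Glo luminescence, AC50 from Hill fits.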

[14] = Cell Viability - LYMP2-006 (AID 978); note: series mostly up to about 92 µM; nearly all actives have a fitted effect of over 60% in size
How it was run: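 Potency values are Hill-fit AC50s for decreases in intracellular ATP (CellTiter-Glo luminescence). LYMP2-006 lymphoblastoid cells, 2500 per well, were exposed to compound in complete culture medium for 24 hr at 37 C.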

[15] = Cell Viability - LYMP2-007 (AID 979);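 note: cells exposed to compound for 24 h before reading; nearly all actives have a fitted effect of over 60% in size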
How it was run: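 Human lymphoblastoid cells (2500/well) were plated in complete medium, incubated 5 hr at 37 C, then exposed to compounds for 24 hr at 37 C. Intracellular ATP was read by CellTiter-Glo luminescence after 30 min at room temperature; AC50 from Hill fits.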

[16] = Cell Viability - LYMP2-010 (AID 981); note: nearly all actives have a fitted effect of over 55% in size
How it was run: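 Human lymphoblastoid LYMP2-010 cells (2500/well) were preincubated 5 hr at 37 C, then exposed to compounds for 24 hr at 37 C in complete medium. Intracellular ATP was measured by CellTiter-Glo luminescence after 30 min at room temperature; AC50 from Hill-fitted concentration-response.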

[17] = Cell Viability - LYMP2-012 (AID 982)
[18] = Cell Viability - LYMP2-014 (AID 983); note: series mostly up to about 92 µM; nearly all actives have a fitted effect of over 50% in size
How it was run: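 Human lymphoblastoid cells (2500/well) were pre-incubated 5 hr at 37 C, then exposed to compounds in complete medium for 24 hr at 37 C. Intracellular ATP was read by CellTiter-Glo luminescence after 30 min at room temperature; AC50 from Hill fits.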

[19] = Cell Viability - LYMP2-016 (AID 984); note: nearly all actives have a fitted effect of over 55% in size
How it was run: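 Cytotoxicity was scored by luminescent ATP content (CellTiter-Glo) after 24 h compound exposure at 37 C of a human lymphoblastoid line at 2500 cells/well. Concentration-response data were fitted to the Hill equation for AC50.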

[20] = Cell Viability - LYMP2-018 (AID 985);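 note: compound exposure lasted 24 hr at 37 °C; nearly all actives have a fitted effect of over 50% in size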
How it was run: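 Human lymphoblastoid cells (2500/well) were pre-incubated 5 hr at 37 C, then exposed to compounds for 24 hr at 37 C in complete medium. Viability was read as intracellular ATP by CellTiter-Glo luminescence; AC50 values came from Hill-equation fits.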

Measured: Potency

c1ccc2scnc2c1
inactive: [1] | [2] | [3] | [4] | [5] | [6] | [7] | [8] | [9] | [10] | [11] | [12] | [13] | [14] | [15] | [16] | [17] | [18] | [19] | [20]

O=C(O)c1ccccc1C(c1ccc(O)cc1)c1ccc(O)cc1
inactive: [1] | [2] | [3] | [4] | [5] | [6] | [7] | [8] | [9] | [10] | [11] | [12] | [13] | [14] | [15] | [16] | [17] | [18] | [19] | [20]

O[C@@H]([C@H](O)[C@@H](O)CBr)[C@@H](O)CBr
inactive: [1] | [2] | [3] | [4] | [5] | [6] | [7] | [8] | [9] | [10] | [11] | [12] | [13] | [14] | [15] | [16] | [17] | [18] | [19] | [20]

O=S(=O)(O)c1ccccc1
inactive: [1] | [2] | [3] | [4] | [5] | [6] | [7] | [8] | [9] | [10] | [11] | [12] | [13] | [14] | [15] | [16] | [17] | [18] | [19] | [20]

O=C1CCc2ccccc2O1
inactive: [1] | [2] | [3] | [4] | [5] | [6] | [7] | [8] | [9] | [10] | [11] | [12] | [13] | [14] | [15] | [16] | [17] | [18] | [19] | [20]

Cc1c(N=C=O)cccc1N=C=O
inactive: [1] | [2] | [3] | [4] | [5] | [6] | [7] | [8] | [9] | [10] | [11] | [12] | [13] | [14] | [15] | [16] | [17] | [18] | [19] | [20]

CCCCC(CC)CN (stereo not given)
inactive: [1] | [2] | [3] | [4] | [5] | [6] | [7] | [8] | [9] | [10] | [11] | [12] | [13] | [14] | [15] | [16] | [17] | [18] | [19] | [20]
